Rows were chosen to be rich in hits. Some 1.5% of all compounds tested hit in one or more screens of this group.
PolyA inh: yeast polyadenylation inhibition. S. cerevisiae SKY197-pL101 polyadenylation reporter, beta-gal luminescence; efflux-impaired pdr1/pdr3 knockout yeast; score 100 = 6 SD above DMSO. activity score, % at 12 µM. 0.02% of 300,000 active;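 active = lowest replicate activity score at least 50, where 100 means six control SD above control mean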;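 note: yeast exposed to compound for 9 h at 30 °C; higher score means more reporter readthrough which indicates perturbed polyadenylation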
Efflux pump inh: blocks antifungal efflux pumps in multiplex yeast assay; S. cerevisiae Candida pump triplex, Nile Red efflux; inhibition, % at 10 µM; 0.44% of 330,000 active; AID 485275;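 active = plate passing quality check with inhibition over a set limit, or well fluorescence over plate mean plus 4 SD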;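 note: Nile Red retained in pooled yeast measured as flow cytometry median fluorescence; 0% = buffer negative control and 100% = Enniatin B positive control; higher means more Nile Red kept so more efflux inhibition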
GASC-1 inh: blocks human GASC-1 demethylase activity | 0.069% of 330,000 active | GST-JMJD2C(1-420) H3K9me3 demethylation, DELFIA europium | Q9H3R0 | inhibition, % at 2.35 µM;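 active = more than half of a compound's replicate wells show inhibition beyond 50%, single wells judged on their own value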;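 note: signal counts dimethyl H3K9 product captured on neutravidin plate; 0% = median of DMSO wells and 100% = 0.3 times that DMSO median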
NALP1 inh: NALP1 inhibition; S. cerevisiae NALP1/ASC/caspase-1 growth, X-gal OD620, 72 h; inhibition, % at 10 µM; 0.61% of 280,000 active; in the data active = inhibition mostly above about 24%, no sharp cut-off; inactive = mostly below about 32%
NALP3 yeast inh: NALP3 inhibition in yeast | inhibition, % at 10 µM | 0.39% of 330,000 active | AID 2825 | Yeast reconstituted NLRP3/ASC/caspase-1, beta-gal luminescence, 24 h;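 active = inhibition of 50% or more; inactive = inhibition below 50%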;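 note: plate controls were induced DMSO wells for no effect and uninduced yeast grown without galactose for full effect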
HDAC3 inhib: human HDAC3 inhibition; O15379; recombinant HDAC3, fluorogenic peptide/trypsin coupled, fluorescence; inhibition, % at 8.3 µM; 0.15% of 320,000 active; AID 2718; in the data active = inhibition above about 26%, passing the limit was not always enough
Target sequence (O15379 whole entry, looked up): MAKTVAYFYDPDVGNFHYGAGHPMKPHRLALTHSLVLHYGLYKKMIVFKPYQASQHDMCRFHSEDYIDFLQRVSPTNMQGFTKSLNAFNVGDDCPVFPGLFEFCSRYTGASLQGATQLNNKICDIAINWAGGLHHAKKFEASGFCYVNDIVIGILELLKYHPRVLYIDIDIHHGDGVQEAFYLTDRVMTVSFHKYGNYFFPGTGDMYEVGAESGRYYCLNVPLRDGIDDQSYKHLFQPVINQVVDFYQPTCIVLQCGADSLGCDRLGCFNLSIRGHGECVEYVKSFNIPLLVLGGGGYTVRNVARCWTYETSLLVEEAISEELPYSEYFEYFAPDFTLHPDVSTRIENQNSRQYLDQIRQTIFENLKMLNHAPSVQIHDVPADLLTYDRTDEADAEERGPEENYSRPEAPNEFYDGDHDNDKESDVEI
Cmpd fluor yeast: compound fluorescence in yeast efflux pump counter-screen; shares compounds with Efflux pump inh; S. cerevisiae AD/pABC3, flow cytometry; fluorescence ratio to DMSO, % at 10 µM; 4% of 1,700 active; AID 588517;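 active = fluorescence ratio to DMSO above its plate's cutoff, the plate mean ratio plus 5 SD, cut at about 210% in these data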;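 note: unstained yeast with no Nile Red so the signal is compound autofluorescence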
CaMdr1 efflux inh: blocks the Candida albicans Mdr1 efflux pump in yeast | shares compounds with Efflux pump inh | S. cerevisiae AD/CaMDR1, Nile Red efflux, flow cytometry | inhibition, % at 10 µM | 1% of 1,700 active | AID 588518; in the data active = inhibition above about 26%;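 note: 0% = DMSO vehicle and 100% = reference inhibitor; higher means more Nile Red retained so more efflux inhibition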
CaCdr2 efflux inh: inhibitors of Candida albicans Cdr2 efflux pump. shares compounds with Efflux pump inh. S. cerevisiae AD/CaCDR2, Nile Red retention, flow cytometry. Nile Red retention ratio vs DMSO, % at 10 µM. 4% of 1,700 active; in the data active = Nile Red retention ratio vs DMSO above about 190%;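 note: higher ratio means more blocking of Cdr2 efflux of the dye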
CaCdr1 efflux inh: blocks the Candida albicans Cdr1 efflux pump in yeast; shares compounds with Efflux pump inh; S. cerevisiae AD/CaCDR1, Nile Red efflux, flow cytometry; inhibition, % at 10 µM; 1% of 1,700 active;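 active = inhibition above the screen-wide mean plus twice its standard deviation, cut at about 32% in these data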
* = called active by the depositor; nt = not tested or not shown.

SMILES	PolyA inh	Efflux pump inh	GASC-1 inh	NALP1 inh	NALP3 yeast inh	HDAC3 inhib	Cmpd fluor yeast	CaMdr1 efflux inh	CaCdr2 efflux inh	CaCdr1 efflux inh
O=C(Cc1csc(-c2ccccc2)n1)Nc1ccc(C(F)(F)F)cc1	-4.8	-0.4	-0.6	30.5	29.4	4.4	nt	nt	nt	nt
CCOc1ccccc1C(=O)Oc1ccc2ccc(=O)oc2c1	-23.9	-0.1	-24.6	-4.3	5.0	-3.8	nt	nt	nt	nt
N#Cc1nc(COc2ccccc2)oc1N1CCN(Cc2ccccc2)CC1	-12.7	0.0	3.8	12.2	1.0	10.0	nt	nt	nt	nt
O=C(COC(=O)[C@@H]1CCCN1C(=O)c1cccs1)Nc1cccc(Cl)c1	nt	0.3	4.8	nt	11.0	1.2	nt	nt	nt	nt
Cc1cc(C)c(C#N)c(Oc2ccccc2Br)n1	7.2	0.1	6.5	5.4	-7.5	-2.3	nt	nt	nt	nt
Cc1ccc(C)c(-c2cc(C(=O)Nc3sc(C)c(C)c3C(N)=O)c3ccccc3n2)c1	-10.5	-0.2	-6.4	9.0	5.8	-1.1	98.3	-0.1	103.8	0.0
COc1ccccc1N1CCN(CCCCOc2c(OC)cccc2OC)CC1	26.8	0.2	0.4	27.3	18.9	-1.4	nt	nt	nt	nt
CCCCCCCCCCC[N+](C)(C)CC/C=C1/c2ccccc2Sc2ccc(Cl)cc21	4.6	1.8*	3.3	14.4	14.1	32.4*	146.5	1.1	259.7*	0.4
COC(=O)c1cn(NC(=O)c2ccc([N+](=O)[O-])cc2Cl)c(=O)c2ccccc12	18.8	-0.1	-9.0	2.2	3.7	0.1	nt	nt	nt	nt
CC(C)(C)C(=O)Nc1ccc(C(=O)CSc2nnc(C3CC3)n2C2CC2)cc1	nt	0.4	nt	nt	0.6	1.0	nt	nt	nt	nt
O=C(OCC(=O)N1CCc2ccccc21)c1ccncc1	nt	-0.3	2.4	nt	11.4	2.3	nt	nt	nt	nt
COc1cccc(C2=CC(=O)CC(C)(C)C2)c1OC	nt	0.0	-3.3	nt	21.4	-9.1	nt	nt	nt	nt
O=C(Cc1ccccc1[N+](=O)[O-])Nc1ccc2c(c1)OCO2	1.2	1.3*	-4.1	11.0	8.5	-1.4	102.5	-0.1	89.0	0.0
O=C(O)c1ccccc1N/C=C\[N+](=O)[O-]	-16.6	0.7*	-9.3	-6.7	1.0	4.3	96.6	0.0	97.7	-0.1
COc1ccc(S(=O)(=O)N2CCC(C(=O)NCCCc3ccccc3)CC2)cc1	-0.3	-0.1	-11.4	19.8	5.3	-6.6	nt	nt	nt	nt
CCOC(=O)c1ccc(NC(=O)NCCc2cnc[nH]2)cc1	-30.0	-0.2	4.9	4.0	14.8	-3.7	nt	nt	nt	nt
CSc1ccc(CN(C)CC(=O)Nc2cccc(Br)c2)cc1	-7.0	9.7*	-4.1	38.6	15.5	-0.6	112.4	-0.3	106.3	0.0
Cc1ccc(-n2c(=O)[nH]c3c(C(N)=O)nc(-c4ccc(C)o4)nc32)cc1	-6.2	-0.1	6.4	-4.8	3.6	7.2	98.6	-0.2	93.0	-0.4
CCN(CC)c1cccc(OCC(=O)N(C)CCC#N)c1	8.4	2.1*	4.2	11.2	-2.5	-5.9	202.1	0.7	142.3	1.3
CC1CCN(S(=O)(=O)c2cc(F)ccc2CN2C(=O)c3cccnc3C2=O)CC1	4.1	-0.2	8.1	-2.5	0.5	1.6	nt	nt	nt	nt
COc1ccc2sc(-c3ccccc3OC)c(-c3ccc(OC)nc3)c2c1	nt	-0.1	-2.7	nt	19.6	-2.9	nt	nt	nt	nt
O=c1c2cc(N3CCOCC3)ccc2[nH]c(=S)n1CCCN1CCCCC1	-2.6	0.6*	-2.4	nt	27.8	2.8	96.6	-0.3	94.0	-0.1
COc1ccc(OC)c(-c2nc(C(N)=O)c3[nH]c(=O)n(-c4ccc(F)cc4)c3n2)c1	16.8	0.2	1.7	-2.5	9.0	1.2	80.1	0.4	89.0	-0.1
Cc1cnccc1CNC(=O)C1CCC(=O)N(Cc2ccc(Cl)cc2)C1 (centres undefined)	16.0	0.1	3.3	23.7	11.6	-5.4	nt	nt	nt	nt
Cc1cccc(NC(=O)c2cc3cc([N+](=O)[O-])ccc3s2)n1	-4.4	1.1*	-7.3	6.1	24.0	1.6	98.9	-0.3	98.1	-0.1
SMILES	PolyA inh	Efflux pump inh	GASC-1 inh	NALP1 inh	NALP3 yeast inh	HDAC3 inhib	Cmpd fluor yeast	CaMdr1 efflux inh	CaCdr2 efflux inh	CaCdr1 efflux inh
COC(=O)c1cccc(-n2nnnc2SCC(=O)Nc2nc3c(s2)CCCC3)c1	-2.4	1.5*	3.8	5.5	-26.0	5.3	79.0	-0.2	93.2	-0.2
CC1C(=O)N(Cc2ccc(F)cc2)c2ccccc2N1C(=O)c1c(F)cccc1F (centres undefined)	6.9	0.5	-31.7	21.9	5.5	-6.6	nt	nt	nt	nt
CCN(CC(=O)Nc1c(F)cccc1F)C(=O)c1ccc(N2CCCC2=O)cc1	-7.1	0.0	-0.5	nt	4.6	-10.1	nt	nt	nt	nt
COc1cc2c(cc1NC(=O)Nc1ccc(F)cc1)oc1ccccc12	1.2	-0.1	-25.5	29.9	17.2	3.9	nt	nt	nt	nt
COc1ccc(NC(=O)CN(C)S(=O)(=O)c2cnc[nH]2)cc1Cl	-18.4	0.2	-7.3	-1.5	14.6	-0.3	nt	nt	nt	nt
CCC1=C(OC(=O)N(CC)CC)N2C(=O)OC(=NCC3CC3)[C@]2(Cc2ccccc2)[C@H]2C1=CC[C@H]1C(=O)N(C)C(=O)[C@H]12	27.9	0.0	-6.5	nt	20.2	9.3	nt	nt	nt	nt
O=C(CN1C(=O)CCSc2ccccc21)Nc1ccc2c(c1)OCO2	7.8	0.2	1.7	15.0	0.4	-8.3	94.8	-0.1	107.2	0.0
Cc1ccc(NC(=S)NCc2cccn2C)cc1	-5.4	1.2*	-180.0	22.5	7.0	-0.4	104.6	0.1	93.5	-0.2
CCCC(=O)n1nc(-c2ccc(OC)cc2)nc1N	24.0	0.0	8.7	11.5	9.6	7.8	nt	nt	nt	nt
O=C(NNC(=O)C1COc2ccccc2O1)c1cccc([N+](=O)[O-])c1 (centres undefined)	6.4	1.2*	-5.1	-3.7	10.3	-8.9	106.8	0.0	97.5	-0.1
COc1ccccc1-c1sc2ccccc2c1-c1ccc(OCCN2CCOCC2)cc1	nt	0.4	nt	nt	nt	nt	109.5	-0.3	99.7	-0.1
Cc1ccc(S(=O)(=O)c2ccc(Cl)cc2)cc1S(=O)(=O)N(C)CC(=O)O	7.7	15.2*	-4.5	19.4	5.5	0.5	101.1	-0.2	98.1	0.0

Screens: PubChem BioAssay, several laboratories
